# Measured values from PubChem BioAssay AID2717 (Broad Institute, 2010).
# The campaign covered roughly 300,000 compounds. About 3,200 (1.1%) were called active. The sample as a whole holds a higher share of actives than the screen did. A number with no mark means an inactive call. Rule as the data show it: active = inhibition above about 75%; inconclusive = no clear call, values can overlap the other calls; inactive = below that; tested in HMLE shEcad cells.
# Assay: growth suppression of cancer stem-like cells – cell-based, luminescence, primary screen (AID 2717)
# Conditions: cancer stem cell-like cells viability, at 7.5 µM, hits give high values
row,Compound,inhibition
1,Cn1nc(C(F)(F)F)c(C(=O)Nc2cccc(C(F)(F)F)c2)c1SCc1ccc(Cl)cc1,105% (active)
2,COc1ccc2c(c1)CCNC2Cc1ccc(OC)c(O)c1 (stereo not drawn),10.2%
3,Cc1nn(-c2ccccc2)c(C)c1NC(=O)COc1ccc(Cl)cc1Cl,22.1%
4,COc1cc(OC)cc(-c2c(-c3cccs3)c3cc(-c4ccc(OC)nc4)ccc3n2C)c1,30.1%
5,CCC(C)(C)c1ccc(Oc2ccc(NC(=O)COC(=O)C3=COCCO3)cc2)cc1,103% (active)
6,CC(=O)c1c(OCC(=O)N(C)C2CCCCC2)ccc2c(C)cc(=O)oc12,-10.2%
7,CCn1nccc1C(=O)Nc1ccc(Cl)c(Cl)c1,6.24%
8,COc1cc(/C=C/C(=O)Nc2ccc(OC)c(S(=O)(=O)N3CCOCC3)c2)ccc1OCC#N,42.4%
9,CC1(C)CC[C@]2(C(=O)O)CC[C@]3(C)C(=CCC4[C@@]5(C)CC[C@H](O)C(C)(C)C5[C@H](O)C[C@]43C)[C@@H]2C1 (stereo partly drawn),-4.41%
10,O=S(=O)([N-]c1nc2ccccc2nc1-[n+]1ccc(Cc2ccccc2)cc1)c1ccc(Br)s1,98.5% (active)
11,CC(C)(C)OC(=O)C[C@@H]1C/C=C\C[C@H](CC(=O)N[C@@H](CO)Cc2ccccc2)C(=O)N[C@H](Cc2ccccc2)COC1=O,-5.32%
12,CCC(=O)/C(=C(/O)c1ccccc1)c1nc2ccccc2[nH]1,-8.67%
13,O=C(Nc1cc(-c2ccccc2)nn1-c1ccccc1F)c1ccc([N+](=O)[O-])cc1,1.45%
14,O=C(NCCc1ccccc1)C1CCN(S(=O)(=O)c2ccc(Br)s2)CC1,-3.18%
15,CC(C)c1ccc(NC(=S)NNc2ccc(Cl)c(C(=O)O)c2)cc1,-18.1%
16,O=[N+]([O-])c1cc(S(=O)(=O)Nc2cccc(Cl)c2)ccc1N=Nc1c(O)[nH]c2ccccc12,96.2% (active)
17,O=C(NCC#CCSc1nnc(-c2cccc3ccccc23)o1)c1cccs1,44.4%
18,CCCC(CNC(=O)COC(=O)C1=NNC(=O)CC1)c1ccc(Cl)cc1Cl (stereo not drawn),-14.7%
19,O=C(COC(=O)CN1C(=O)C2CCCCC2C1=O)Nc1ccc(F)c(F)c1F (stereo not drawn),-26.6%
20,CCCc1cc(=O)[nH]c(SCC(=O)Nc2ccc(S(=O)(=O)N3CCCC3)cc2)n1,15.6%

row,Compound,inhibition
1,Nn1c(SCC(=O)NC2CCCc3ccccc32)nnc1C1CC1 (stereo not drawn),-20.9%
2,CC(C)(C)C(=O)NC(NC(=S)Nc1ccc(S(N)(=O)=O)cc1)C(Cl)(Cl)Cl (stereo not drawn),-4.65%
3,COc1ccc2sc(-c3ccccc3OC)c(-c3ccc(OCCN4CCCC4)cc3)c2c1,105% (active)
4,CN(C)c1ccc(/C=C/C(=O)c2ccc(C(C)(C)C)cc2)cc1[N+](=O)[O-],75.4% (active)
5,Cc1cc(OCCN2CCCC2)ccc1C(C)C,1.11%
6,COc1cc(-c2cc(C(=O)OCC(=O)Nc3ccc4c(c3)OCO4)c3ccccc3n2)cc(OC)c1OC,-14.5%
7,C=CC[C@H](CC(=O)OC(C)(C)C)C(=O)OC[C@H]1CCCN1C(=O)[C@H](CC=C)CC(=O)N(CCO)Cc1ccccc1,4.1%
8,COc1ccc(C)cc1NC(=O)CSc1cccc[n+]1[O-],-18.1%
9,O=C(NCCc1ccco1)c1ccc(OCc2cn3ccccc3n2)cc1,-8.4%
10,COc1ccc(-c2n[nH]c(C)c2-c2ccccc2OC)c(O)c1,2.11%
11,Cc1cccc(N=C2NN=C(c3c[nH]c4ccccc34)CS2)c1,80% (active)
12,Cc1ccc2[nH]c(=O)c(CC(=O)O)c(-c3ccccc3)c2c1,-9.95%
13,CN(c1ccccc1)S(=O)(=O)c1ccc(C(=O)N2CCN(c3ccccc3Cl)CC2)cc1,-0.098%
14,O=C(NCc1ccc2c(c1)OCO2)c1c(-c2ccsc2)sc2ccccc12,58.2%
15,CC(C)c1ccc(Cc2nnc(NCCCO)[nH]c2=O)cc1,13.6%
16,Cc1cccc(N=C2NC(=O)/C(=C/c3cn(C)c4ccccc34)S2)c1,47.4%
17,O=C1CSc2ccc(C(=O)NCc3ccccn3)cc2N1,-3.45%
18,NC(=O)Nc1ccc(C(=O)OCC(=O)NC2CCCc3ccccc32)cc1 (stereo not drawn),3.37%
19,CCCCCCSc1ccc(-c2nc3ccc(Cl)cn3c2NCc2ccccc2)cc1,61.1%
20,Oc1ccccc1CN1CCN(C(c2ccccc2)c2ccccc2)CC1,28.7%

row,Compound,inhibition
1,Cc1nnc(N/N=C/C2CC=CCC2)[nH]c1=O (stereo not drawn),9.52%
2,C/C(=N\NC(=S)NC(C)C)c1ccc(C(C)(C)C)cc1,77.5% (active)
3,CCC1(C)NC(=O)N(CC(=O)N2CCN(c3cccc(Cl)c3)CC2)C1=O (stereo not drawn),3.29%
4,COc1ccc(OC)c(/C=C/C(=O)c2ccc3c(c2)OCO3)c1,23.6%
5,COc1ccc(-c2nc3cnccn3c2NC(C)(C)CC(C)(C)C)cc1O,0.145%
6,Cc1ccc(S(=O)(=O)NCC(=O)NNC(=O)c2ccc(Br)cc2)cc1C,1.69%
7,S=c1[nH]nc(-c2cc(-c3ccccc3)n[nH]2)n1/N=C/c1c2ccccc2cc2ccccc12,48%
8,Cc1cccc(-n2ncc(Cl)c(Cl)c2=O)c1,138% (active)
9,COc1ccccc1C(=O)COC(=O)COc1ccc(C#N)cc1,2.49%
10,O=C1COc2ccc(C(=O)COC(=O)c3ccccc3Cl)cc2N1,-17.8%
11,O=C(CNC(=O)c1n[nH]c2ccccc12)Nc1cc(Cl)ccc1Cl,5.44%
12,COc1cccc(/C=N/Nc2ncc(C(F)(F)F)cc2Cl)c1O,102% (active)
13,O=c1c2ccccc2nc2n1C1(CCCCC1)Cc1ccccc1-2,76.3% (active)
14,COc1cccc2sc3cc(NCC[C@@H]4CCCN4C)ccc3c(=O)c12,6.75%
15,CCCCn1c(-c2cccc(C)c2)nc2cc3[nH]c(=O)c(C(C)C)nc3cc21,75.5% (active)
16,Cc1cccc(NC(=O)c2nc(S(=O)(=O)Cc3ccccc3)ncc2Cl)c1,109% (active)
17,N#CCc1ccc(OC(=O)c2cccnc2)cc1,9.72%
18,S=C(Nc1cccc(Cl)c1)Nc1ccc2c(c1)OCCO2,4.65%
